KCNQ2 inh: KCNQ2 (rat) channel inhibition; O88943; 1.1% of 310,000 active; CHO-K1 KCNQ2, FluxOR thallium flux, 20 min; hits give low values; AID 2156; B-score at 10 µM;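 active means fluorescence ratio B-score at most minus 3 library SDs, with starting brightness B-score within 2 library SDs, cut at about -5.5 in these data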
KCNQ2 enhance: KCNQ2 (rat) channel potentiation; 0.54% of 310,000 active; B-score at 10 µM; CHO-K1 KCNQ2, FluxOR thallium flux fluorescence; hits give high values; O88943;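 active means fluorescence ratio B-score at least 3 SD of library B-scores, with initial fluorescence B-score within 3 of them, cut at about 5.3 in these data; same plate scores as AID 2156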;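 further: B-score of peak minus minimum over baseline fluorescence ratio after K+ and Tl+ stimulus; positive B-score means potentiation of KCNQ2 with more thallium influx and brighter signal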
Kir21 conf inh: confirmation of mouse Kir2.1 potassium channel inhibitors; Kir2.1-expressing cells, FluxOR thallium flux fluorescence; hits give low values; AID 2032; shares compounds with KCNQ2 enhance; Tl flux remaining, % of negative control (hits give low values), % at 10 µM; 41% of 2,300 active;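 active means Primary-screen hit whose thallium flux fell at least 3 control SD below untreated wells in both duplicates, with normal baseline fluorescence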
HEK293 Tl flux: parental HEK293 activity in Kir2.1 inhibitor counter-screen. parental HEK293 cells, FluxOR thallium flux fluorescence; 0% = unstimulated blank wells. FluxOR signal as % of negative control (100 = no effect), % at 10 µM. 19% of 2,300 active. shares compounds with KCNQ2 enhance. AID 2105;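 active means dye signal at least 3 control SD above or below untreated wells in both duplicates, raw fluorescence within 3, either direction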;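 further: percent is based on the flux ratio of peak minus minimum fluorescence over baseline F0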
CHO-K1 Tl ctr: alters thallium flux in parental CHO-K1 cells, KCNQ2 counter-screen; AID 2282; activity increase over 3SD of controls, % at 10 µM; FluxOR thallium flux fluorescence; zero = vehicle mean+3SD, 100% = vehicle-minus-blank window; 43% of 1,200 active; shares compounds with KCNQ2 enhance;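 active means signal rise of at least 3 SD above the untreated control mean, in both duplicate wells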;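 further: counter screen of KCNQ2 potentiator hits so any rise reflects channel-independent effects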
KCNQ1 pot spec: selectivity of KCNQ2 potentiators: effect on human KCNQ1; shares compounds with KCNQ2 enhance; CHO KCNQ1 stable, FluxOR thallium flux fluorescence; beyond 3SD, as % of vehicle-control signal; activation over 3SD threshold, % at 10 µM; 28% of 1,200 active;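 active means fluorescence ratio rise of at least 3 SD of vehicle wells above their mean, in both replicate wells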
Target sequence (P51787 whole entry, looked up): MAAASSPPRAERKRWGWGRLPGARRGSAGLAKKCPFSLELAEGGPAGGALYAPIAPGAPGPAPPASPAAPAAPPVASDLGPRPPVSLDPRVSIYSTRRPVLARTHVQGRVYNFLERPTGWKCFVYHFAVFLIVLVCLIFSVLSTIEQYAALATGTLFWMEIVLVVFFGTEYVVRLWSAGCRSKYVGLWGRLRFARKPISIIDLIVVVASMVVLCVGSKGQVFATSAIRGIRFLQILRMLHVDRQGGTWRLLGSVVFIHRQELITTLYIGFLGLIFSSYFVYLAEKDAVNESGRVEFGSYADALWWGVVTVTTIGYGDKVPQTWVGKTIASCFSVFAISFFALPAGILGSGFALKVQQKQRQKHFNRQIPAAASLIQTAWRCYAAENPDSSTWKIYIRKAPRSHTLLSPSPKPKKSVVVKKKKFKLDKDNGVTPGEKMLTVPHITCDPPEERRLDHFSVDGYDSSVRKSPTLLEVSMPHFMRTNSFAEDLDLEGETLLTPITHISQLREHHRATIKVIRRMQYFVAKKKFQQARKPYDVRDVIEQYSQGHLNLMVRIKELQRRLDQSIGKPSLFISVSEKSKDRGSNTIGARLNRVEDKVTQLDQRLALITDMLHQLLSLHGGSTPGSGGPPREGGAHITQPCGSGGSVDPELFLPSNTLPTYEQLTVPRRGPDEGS
KCNQ2 pot conf: rat KCNQ2 channel potentiator confirmation; shares compounds with KCNQ2 enhance; CHO-KCNQ2 cells, FluxOR thallium flux fluorescence; potentiation, less the hit threshold, % at 10 µM; 68% of 1,200 active;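 active means fluorescence ratio rising 3 SD or more over the vehicle control mean in both replicates, plus primary screen hit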;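 further: peak minus minimum thallium fluorescence divided by baseline after K/Tl stimulus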
Kir21 spec: tests whether KCNQ2 potentiators also affect mouse Kir2.1 | shares compounds with KCNQ2 enhance | 2% of 1,200 active | activity over 3SD threshold, % at 10 µM | HEK293 Kir2.1, FluxOR thallium flux fluorescence | AID 2345;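 active means fluorescence ratio rise of at least 3 SD above the vehicle-control mean, seen in both replicates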
KCNQ2 W236L MoA: rat KCNQ2 W236L mutant potentiation by KCNQ2 potentiators; CHO KCNQ2-W236L, automated patch clamp current; 10% of 940 active; AID 2558; shares compounds with KCNQ2 enhance; current increase over 3SD of negative controls (%), hits give high values, % at 25 µM;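 active means current increase at least 3 SD of the untreated controls above them in both duplicate recordings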
Each line names hits and unclear results; the compound was inactive in the other large screens (follow-up assays come after a bar, where shown). This is a sample that favours compounds with a hit; in the whole collection about 1.6% have one here.

CCOc1ccc(NC(=S)N2CCN(S(=O)(=O)c3ccccc3)CC2)cc1	none (no result: KCNQ2 enhance)
CCOc1ccc(NS(=O)(=O)c2ccc(NC(C)=O)c(OC)c2)cc1	none (no result: KCNQ2 enhance)
CCOc1ccc(Nc2nc(N)c3ccccc3n2)cc1	none | Kir21 conf inh 50.5% | HEK293 Tl flux inactive
CC(NC(=O)NC12CC3CC(CC(C3)C1)C2)c1ccc2c(c1)OCO2 (configuration not stated)	KCNQ2 enhance 15 | Kir21 conf inh inactive | HEK293 Tl flux inactive | CHO-K1 Tl ctr 28.3 | KCNQ1 pot spec inactive | KCNQ2 pot conf 55.9 | Kir21 spec inactive | KCNQ2 W236L MoA inactive
COC(=O)C1=C(O)CSC1=Nc1ccc(C)cc1	none
c1ccc(-c2cc3c(N4CCN(c5ncccn5)CC4)ncnc3s2)cc1	none (no result: KCNQ2 enhance)
COC(=O)c1ccccc1NC(=O)CN1CCCCC1	none
CCOc1ccc(Nc2ccnc3cc(Cl)ccc23)cc1	none (no result: KCNQ2 enhance)
CCc1ccccc1NC(=O)c1ccccc1N1C(=O)C2C3C=CC(C3)C2C1=O (configuration not stated)	none
CC1CCCCC1NC(=O)C(Cc1ccccc1)NS(=O)(=O)c1cccs1 (configuration not stated)	none (no result: KCNQ2 enhance)
COc1ccc(NC(=O)c2ccc3c(c2)CCN3S(=O)(=O)c2ccccc2)cc1	none (no result: KCNQ2 enhance)
COC(=O)c1c(-c2cccc(C)c2)csc1N	none
Cc1ccc(OCC(O)CN2CCc3ccccc3C2)c(C)c1 (configuration not stated)	none (no result: KCNQ2 enhance) | Kir21 conf inh 28% | HEK293 Tl flux inactive
CCn1c(SCc2ccccc2Cl)nc2nc3c(cc2c1=O)CCCC3	none (no result: KCNQ2 enhance)
O=[N+]([O-])c1ccc(-c2nnc3cccc(Cl)n23)cc1	none (no result: KCNQ2 enhance)
CCOC(=O)C1=C(C)Nc2nc3ccccc3n2C1c1ccc(O)cc1 (configuration not stated)	none
CCOc1ccc(NS(=O)(=O)c2ccc(OC)c(C)c2)cc1	none | Kir21 conf inh inactive | HEK293 Tl flux inactive
Nn1c(SC/C=C/c2ccccc2)nnc1-c1ccco1	none
CCN(c1cccc(C)c1)S(=O)(=O)c1ccc2c(c1)NC(=O)CS2	none (no result: KCNQ2 enhance) | Kir21 conf inh 62% | HEK293 Tl flux inactive
CC(C)(C)OC(=O)N1Cc2ccccc2C[C@H]1C(=O)N1CCC[C@H]1C(=O)O	none (no result: KCNQ2 enhance)
COc1ccc(OC)c(S(=O)(=O)N2CCN(c3ccccc3)CC2)c1	none
Cc1ccccc1NC(=O)OCc1cccnc1Sc1ccc(Cl)cc1	none (no result: KCNQ2 enhance)
COc1cc(OC)c(-c2noc(C(=O)OC(C)(C)C)c2C(=O)OC(C)(C)C)c(OC)c1	none (no result: KCNQ2 enhance)
CC1(CCc2ccccc2)NC(=S)N(c2ccc(Cl)cc2)N1 (configuration not stated)	none (no result: KCNQ2 enhance)
CS(=O)(=O)c1nc(-c2cccs2)cc(C(F)(F)F)n1	KCNQ2 inh -5.9 | Kir21 conf inh 70% | HEK293 Tl flux 70%
COc1ccc(/C(O)=C2\C(=O)C(=O)N(c3cc(C)on3)C2c2cccc(OC)c2OC)cc1C (configuration not stated)	none
C=CCN1C(=O)c2ccc(C(=O)N(C)Cc3ccc(C)o3)cc2C1=O	none
Fc1cccc(Cn2cc(C(=S)N3CCCCC3)c3ccccc32)c1	none (no result: KCNQ2 enhance)
COc1cccc(NS(=O)(=O)CC23CCC(CC2=O)C3(C)C)c1 (configuration not stated)	none (no result: KCNQ2 enhance)
CC(C)(CNC(=O)C1CCCN1C(=O)c1cccs1)N1CCOCC1 (configuration not stated)	none
O=C(O)CCS(=O)(=O)c1nc(-c2cccs2)cc(C(F)(F)F)n1	none (no result: KCNQ2 enhance)
COCCCN1C(=O)N(c2ccccc2)C(=O)C1CC(=O)Nc1ccccc1 (configuration not stated)	none
COc1cccc(-c2cc(C(=O)N3CCN(c4ncccn4)CC3)c3ccccc3n2)c1	none (no result: KCNQ2 enhance)
CC(=O)Nc1ccc2c(c1)CCc1ccccc1-2	none (no result: KCNQ2 enhance)
Cc1cc(OCCOCCNCc2ccccc2)ccc1C(C)C	none | Kir21 conf inh 21.5% | HEK293 Tl flux inactive
COc1ccc(C(=O)N(CCc2ccccc2)Cc2ccccc2)cc1S(=O)(=O)N1CCOCC1	none (no result: KCNQ2 enhance)
COc1ccc(CNCc2ccc(OC)c3ccccc23)cc1	none | Kir21 conf inh 20% | HEK293 Tl flux inactive
CSc1ccc(/C=N/NC(=O)c2cccs2)cc1	KCNQ2 enhance 14 | Kir21 conf inh inactive | HEK293 Tl flux inactive | CHO-K1 Tl ctr 11 | KCNQ1 pot spec inactive | KCNQ2 pot conf inactive | Kir21 spec inactive
Oc1c(Br)cc(Br)cc1CNc1cccc2cccnc12	KCNQ2 enhance 8.8 | Kir21 conf inh inactive | HEK293 Tl flux inactive | CHO-K1 Tl ctr 2.2 | KCNQ1 pot spec inactive | KCNQ2 pot conf inactive | Kir21 spec inactive
CCn1c(C(=O)N2CCCC(C(=O)O)C2)cc2sccc21 (configuration not stated)	none
O=C1C2CC=CCC2C(=O)N1c1nc2n(n1)C(c1ccccc1)CC(c1ccccc1)N2 (configuration not stated)	none (no result: KCNQ2 enhance)
CN(c1ccc(O)cc1)S(=O)(=O)c1ccc2ccccc2c1	none | Kir21 conf inh 50% | HEK293 Tl flux inactive
Cc1ccc(SCCNC(=S)Nc2ccc(C)c(C)c2)cc1	KCNQ2 enhance 10 | Kir21 conf inh inactive | HEK293 Tl flux 72% | CHO-K1 Tl ctr 1.9 | KCNQ1 pot spec 16 | KCNQ2 pot conf inactive | Kir21 spec inactive | KCNQ2 W236L MoA inactive
Cc1ccc(CNCc2ccccc2Cl)cc1	none (no result: KCNQ2 enhance)

Assay outcomes from PubChem BioAssay.
